RBX1-CUL1 inh = human ROC1-CUL1 E3 ligase inhibition; P62877+Q13616; in vitro K48 di-Ub FRET, acceptor:donor ratio, 45 min; inhibition, % at 10 µM; 140,000 tested, 0.6% active; in the data active = inhibition above about 25%
Each line names hits and unclear results; the compound was inactive in the other large screens. Shown is part of a subset that was picked to be rich in hits.

COC(=O)c1cc(-c2ccc(/C=C3/SC(=O)NC3=O)o2)ccc1Cl	none
O=C1C2C(c3ccc(F)c(Cl)c3)OC3(C(=O)c4ccccc4C3=O)C2C(=O)N1c1ccc(Br)cc1 (centres undefined)	RBX1-CUL1 inh 93.0
COc1ccccc1Oc1ccc(NC(=O)CCCC(=O)O)cc1	none
COCC(=O)Nc1ccc(C)cc1O	none
CC1=C(C#N)C(=O)NC(=O)/C1=C/c1ccc(-c2ccc(Cl)c(C(=O)OC(C)C)c2)o1	RBX1-CUL1 inh 86
CCOc1cccc(C(=O)N2CCN(C(=O)c3cccc(OCC)c3)CC2)c1	none
O=C(c1cc(-n2cnnn2)n[nH]1)N1CCc2[nH]nc(-c3cccs3)c2C1	none
Cc1cc(O)ccc1NC(=O)COc1cccc2ccccc12	none
S=c1[nH]nc(-c2ccccc2)n1-c1ccc(Cl)cc1	none
Cn1cccc1/C=C1\C(=O)NC(=S)N(c2ccccc2F)C1=O	RBX1-CUL1 inh 95
CC1=CC2(C)C(OC1=O)C1OC(=O)C(C)=CC12C (centres undefined)	none
CC(C)(C)c1[nH]nc2c1C(c1ccc3ccccc3c1)C(C#N)C(=N)O2 (centres undefined)	none
COc1ccc(NS(=O)(=O)c2ccc3c(c2)[C@H]2C=CC[C@H]2[C@@H](c2ccc(C(=O)O)cc2)N3)cc1	RBX1-CUL1 inh 97
Cc1ccc(OCCCOc2cccc(/C=C3\C(=O)NN(c4ccccc4)C3=O)c2)cc1	RBX1-CUL1 inh 25
CC1(C)CC(=O)CC(=NC2CC(C)(C)NC(C)(C)C2)C1	none
CCS(=O)(=O)N1CCC(C(=O)N2CCN(c3cccc(Cl)c3)CC2)CC1	none
COc1cc(Cl)cc(/C=C2/C(=O)NN(c3ccc(F)c(Cl)c3)C2=O)c1O	RBX1-CUL1 inh 94
COc1ccc(C(Nc2ncn[nH]2)c2ccccc2)cc1 (centres undefined)	none
Nc1ccccc1C#Cc1ccccc1	none
N#Cc1ccc2c(c1)-c1ccccc1C2=O	none
O=C(O)COc1ccc(/C=C2\SC(=S)N(c3cccc(Cl)c3)C2=O)cc1	none
CSCCC(=O)N1CCc2onc(-c3ccc(Cl)cc3)c2C1	none
Cc1cc(/C=C2\C(=O)NC(=S)N(c3ccccc3F)C2=O)c(C)n1-c1ccc(C(=O)O)c(Cl)c1	RBX1-CUL1 inh 86
CCCCS(=O)(=O)N1CCCC(C(=O)Nc2ccc(Cl)cc2)C1 (centres undefined)	none
Cc1ccc(Oc2ccc([N+](=O)[O-])cn2)cc1	none
O=C(NCc1cccnc1N1CCCC(O)C1)c1ccc(Cl)c(F)c1 (centres undefined)	none
CC1=NN(c2ccccc2)C(=O)C1N=Nc1cc(Cl)ccc1C(F)(F)F (centres undefined)	none
Cc1cc(Cl)ccc1NC(=O)CN1CCC(C)CC1	none
COc1ccc(C2=C(C#N)C(=S)N=C(C3CC3)C2)cc1	none
COc1cc(C(C2C(=O)Oc3ccc(C)cc3C2=O)C2C(=O)Oc3ccc(C)cc3C2=O)cc(OC)c1OC (centres undefined)	none
CCOC(=O)c1c(NC(=O)CCCC(=O)O)sc(C)c1-c1ccc(F)cc1	none
CCOC(=O)C1=C(C)N=c2s/c(=C\c3ccc(I)cc3)c(=O)n2C1c1ccc(OC)cc1 (centres undefined)	none
N#Cc1ccccc1-c1ccc(/C=C2/SC(=O)NC2=O)o1	none
COc1ccc2c(c1)C=Cc1ccccc1O2	none
CCCCN(C)C(=O)c1sc2ncnc(N3CCCCCCC3)c2c1C	none
Cc1cc(C)nc(N2CCCC(Cn3cc(CN(C)C)nn3)C2)n1 (centres undefined)	none
CCCCOc1ccc(/C=C2/C(=O)N(c3cccc(Cl)c3C)N=C2C)cc1OC	none
Cc1ccc(CSc2nnc3c(n2)OC(c2ccc4c(c2)OCO4)Nc2ccccc2-3)cc1 (centres undefined)	none
CCCOc1ccc(CN2C(=O)NC(=O)/C(=C\c3cc(Br)c(OCC(=O)O)c(OC)c3)C2=O)cc1OC	none
O=C(Nc1ccc(Cl)cn1)c1sc2cc(F)ccc2c1Cl	none
O=C1NC(=Nc2ccc(Br)cc2)S/C1=C\c1ccccc1O	none
CC(C)=NNC(N)=NC(=S)Nc1ccc(C)cc1	none
O=C(Nc1ccc(-c2cccc(F)c2)cc1)C1CCCN(Cc2nccs2)C1 (centres undefined)	none
O=c1c([N+](=O)[O-])c(Sc2ccccc2)c2ccccc2n1-c1ccccc1	none
Cc1ccc(N2C(=O)/C(=C/c3ccc(Br)cc3)C(=O)N(c3ccccc3)C2=S)cc1	none
CCCN1CCC(NC(=O)c2sc3cccc(F)c3c2Cl)CC1	none
Cc1ccc(C)c2c1CC(NC(=O)c1ccccc1)C2=O (centres undefined)	none
CCNS(=O)(=O)c1ccc(NC(=O)c2ccncc2)cc1	none
O=C(CSc1ncnc2sc(-c3ccccc3)cc12)Nc1ccc(F)cc1	none
CC1=NC(=S)NC(c2ccc(F)cc2)C1C(=O)Nc1cccc(C)c1C (centres undefined)	none
O=C1NC(=Nc2ccccc2)S/C1=C/c1ccc(-c2ccc(Cl)cc2Cl)o1	none
Nc1nnc(SCc2ccc(C(=O)Nc3ccc(Br)cc3)cc2)s1	none
Cc1ccc(NS(=O)(=O)c2cc(F)ccc2F)cc1C	none
CCc1ccccc1C1C(=O)c2ccccc2C1=O	none
Cc1ccc2cc(/C=C3\N=C(c4ccccc4)OC3=O)c(N3CCCCC3)nc2c1	none
COc1cc(OC)cc(C(=O)NCc2ccccc2)c1	none
COc1ccc(CN2C[C@@H]3C[C@@H](c4ccc(F)cc4)N4CCC[C@@]34C2=O)cc1	none
CSc1nc(-c2ccc(Cl)cc2)c(C#N)c(=O)[nH]1	none
CCC1CCCCN1CCCNC(=O)C1C(=O)N=C2C=C(C)C=CN2C1=O (centres undefined)	none
COC(=O)CC(NC1CCN(c2ccc(NC(=O)c3ccc(OC)cc3)cc2)CC1)C(=O)OC (centres undefined)	none
CCc1ccc(NS(=O)(=O)c2ccc3c(c2)C(=O)C(C(=O)NCCc2cccc(C)c2)C=N3)cc1 (centres undefined)	none
CC(C)(C)CN1CCCC2(CCN(C(=O)c3cnccn3)C2)C1 (centres undefined)	none
CCN(CC)C(=O)C1CCCN(Cc2nc(-c3ccccc3)no2)C1 (centres undefined)	none
O=C1NN(c2ccccc2)C(=O)/C1=C/c1cc(Cl)ccc1OCc1ccc(Cl)cc1	RBX1-CUL1 inh 41
N#CC1C(=N)Oc2n[nH]c(-c3ccc4c(c3)OCO4)c2C1c1ccc(Br)cc1 (centres undefined)	none
CCCCCCOc1cc(/C=C/C(=O)O)c(OCCCCCC)cc1/C=C/C(=O)O	RBX1-CUL1 inh 89
O=C(Nc1cc2nn(-c3ccccc3)nc2cc1Cl)c1ccc(Br)cc1	none
CCOc1ccccc1C(=O)Nc1ccc(S(=O)(=O)N2CCC(C)CC2)cc1	none
O=C(O)C1=NN(c2ccccc2)C(=O)/C1=C\c1ccc(Cl)cc1Cl	RBX1-CUL1 inh 40
CN1C(=O)C(=O)C2c3ccccc3C(=O)c3c(Cl)cc(Cl)c1c32 (centres undefined)	RBX1-CUL1 inh 33
COC(=O)c1c(NC(=O)COc2ccccc2Cl)sc2c1CCCC2	none
O=C1NC(=S)N(c2ccccc2F)C(=O)/C1=C/c1cccn1-c1cccc(C(=O)O)c1	RBX1-CUL1 inh 101
CC1=CC(=Cc2c(O)n(-c3cccc(Cl)c3Cl)c(=S)[nH]c2=O)C(C)=N1	RBX1-CUL1 inh 93
COc1cc(/C=C2\SC(=S)N(CC(=O)O)C2=O)ccc1OCC(=O)O	none
CCOc1c(C=[N+](C)C)c2ccccc2n1CC	none
C=CCOc1ccc(/C=C2\SC(=Nc3ccccc3)NC2=O)cc1OCC	none
CC(C)=NNc1cc(-n2ncc(=O)n(C)c2=O)c(F)cc1Cl	none

Compound activity deposited in PubChem BioAssay by Pan Lab, Icahn School of Medicine at Mount Sinai.
